MARV entry inh = qHTS for Inhibitors of binding or entry into cells for Marburg Virus; Potency, µM (highest dose often 49.2 µM), inactives show at the top dose activity change, negative = inhibition, usual class: inhibitors; hit rate 6.5% among 18,000; Marburg virus pseudotype entry/binding inhibition, cell-based
Lassa entry = qHTS for Inhibitors of binding or entry into cells for Lassa Virus. Lassa virus pseudotyped entry inhibition, cell-based qHTS. Potency, µM (doses to about 49.2 µM), for inactives: at the top dose activity change, negative = inhibition, actives largely listed as inhibitors. hit rate 4.1% among 18,000
An asterisk follows results filed as active; ? = inconclusive; / = no result shown; ! = not confirmed by another sample; [ ] = remark or other dose. A selection: hits, their analogues and other compounds. The true share with any hit is near 8%. Calls come from the whole dose curve; tested in HEK293 cells. % is set by controls: 0 for no effect and ±100 for the full control effect; potency is the fitted concentration of half-maximal effect.

SMILES	MARV entry inh	Lassa entry
O=[S+]1([O-])C[C@@H](N2CCN(CCO)CC2)[C@@H](COCc2ccccc2)N1	-10.2%	-16.1%
COc1ccc(C(=O)CC(=O)c2c(O)cc(OC)cc2OC)cc1	18.3%[8.59 µM]	-12.5%[8.59 µM]
CCC12C=C(C=Cc3ccccc3)C(CC)(C1)C(c1ccccc1)CC2=O (configuration not stated)	13.1%[8.59 µM]	-22.4%[8.59 µM]
CCCC[C@]12Cc3c(ccc4ccccc34)[C@H](O1)C1=C(O2)C(=O)c2ccccc2C1=O	22.1%[8.59 µM]	13.9%[8.59 µM]
c1ccc2c(N3CCNCC3)cccc2c1	?	-0.5%
Cc1ccc(F)cc1S(=O)(=O)NCc1nc(N2CCCC2)c2cccc(C)c2n1	12.6µM*	-9.8%
C[C@]12CC[C@H]3[C@@H](CC=C4C[C@@H](O)CC[C@@]43C)[C@@H]1CC[C@@H]2O	25.3%	-9.5%
COc1cc(OC)c2ccc(=O)oc2c1C(CCN1CCOCC1)c1ccc2c(c1)OCO2 (configuration not stated)	?	-26.4%
Cc1ccc2[nH]c(O)c(N=Nc3ccc(S(N)(=O)=O)cc3)c2c1	84.7%	?
CN(c1ccc(NC(=O)NCCN2CCOCC2)cc1)c1ccnc(Nc2ccc(CS(C)(=O)=O)cc2)n1	-13.4%	71.6%
C[C@H](CO)NS(=O)(=O)c1cc(Cl)ccc1F	19.0%	9.3%
C#CCCCON=C1C[C@@H](O)[C@H](O)[C@H]2[C@@H]3C(=O)N(Cc4ccc5c(c4)OCO5)C(=O)[C@@H]3CC[C@@H]12	-6.7%[8.59 µM]	-9.5%[8.59 µM]
COC1=C[C@H](C(=O)NCCOC(C)=O)[C@@]2(C)Cc3ccccc3[C@@H]2CC1=O	-10.3%[8.59 µM]	-14.9%[8.59 µM]
C=CCOC(=O)N[C@H](C(C(=O)OC)=C(C)NCc1ccccc1)c1cccc(C(F)(F)F)c1	2.8%[8.59 µM]	30.8%[8.59 µM]
CCCCC(=O)OCC(=O)[C@]1(O)Cc2c(O)c3c(c(O)c2[C@@H](O[C@H]2C[C@H](NC(=O)C(F)(F)F)[C@H](O)[C@H](C)O2)C1)C(=O)c1c(OC)cccc1C3=O	?	2.82µM*
CC[C@H](O)C(C[C@H](C)N(C)C)(c1ccccc1)c1ccccc1	17.8µM*	?
COc1cc2c3cc1Oc1cc(ccc1O)C[C@@H]1c4c(cc(OC)c(O)c4Oc4ccc(cc4)C[C@@H]3N(C)CC2)CC[N+]1(C)C	1.0%	-9.0%
OCc1ccc(-c2nn(Cc3ccccc3)c3ccccc23)o1	14.1µM*	?
C#C[C@@H]1C=C[C@H](Oc2ccc(OC)cc2)[C@H](CO)O1	22.1%[8.59 µM]	10.8%[8.59 µM]
COc1ccc(CNC(=O)/C=C\c2ccc3[nH]cc(CCN(C)C)c3c2)cc1	22.4µM*	-23.3%
COC(=O)N[C@@H](c1ccco1)[C@]1(C(C)=O)CCCC1=O	?	5.1%[8.59 µM]
CCCCNc1ccc(C(=O)OCCN(C)C)cc1	?	-2.1%
Cc1c2c(c(O)c3c(O)cccc13)C(=O)O[C@H]2C1C(N(C)C)C(O)=C(C(N)=O)C(=O)[C@H]1O (some centres not stated)	8.91µM*	-0.7%
CCN1/C(=C/C=C/c2sc3ccccc3[n+]2CC)Sc2ccccc21	2.82µM*	2.51µM*
CN1CCN(C2=Nc3cc(Cl)ccc3Nc3ccccc32)CC1	10µM*	8.91µM*!
SMILES	MARV entry inh	Lassa entry
CC(C)CON=C1C[C@@H](O)[C@@H](O)[C@@H]2[C@H]3C(=O)N(C4CCCCC4)C(=O)[C@@H]3CC[C@H]12	?	31.4%[8.59 µM]
C[C@H]1[C@H](O)[C@@H](N=[N+]=[N-])CCO[C@H]1c1ccccc1	-11.7%[8.59 µM]	-5.8%[8.59 µM]
Cc1ccc2[nH]c(-c3cccc(F)c3)cc(=O)c2c1	?	9.3%
Oc1cccc(-c2c3nc(c(-c4cccc(O)c4)c4ccc([nH]4)c(-c4cccc(O)c4)c4nc(c(-c5cccc(O)c5)c5ccc2[nH]5)CC4)C=C3)c1	?	25.1µM*
COC(=O)CC=C1c2ccccc2OC[C@@H](OC)[C@H]1C	2.4%[8.59 µM]	-25.0%[8.59 µM]
C=C[C@@H]1C[C@@H](C=C)OP(=O)(O[C@@H](C=C)[C@@H](C)C(=O)OC)O1 (some centres not stated)	-24.2%	8.7%
CCCCCCN1C[C@@H](n2cc(C3CC3)nn2)[C@H](O)C[C@H]1c1ccc(OC)cc1	-19.9%	/
COc1cccc([C@@H]2Oc3ccc(OC)cc3[C@H](O)[C@@H]2O)c1	-6.9%[8.59 µM]	-20.0%[8.59 µM]
C=CC[C@@H]1C=C[C@H](ON=C(C)CCN2CCCc3nc(C)c(C)cc32)[C@H](CO)O1	23.1%[8.59 µM]	4.4%[8.59 µM]
